Most compounds without a hit are left out; they make up all but 19% or so of the library.
TDP1 cell CPT = DT40-hTDP1 cell growth loss with CPT; hit rate 12% among 420,000; chicken DT40 Tdp1-/-;hTDP1 cells + 20 nM CPT, ATP luminescence, 48 h; AID 686979; Potency, µM (doses to about 46.2 µM), usual class: inhibitors; further: nearly all actives have a fitted effect of over 55% in size
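Cell growth measured by CellTiter-Glo luminescence after a minimum 48 h, 37 C compound exposure with 20 nM CPT in Tdp1-knockout DT40 cells stably expressing hTDP1, seeded 400/well; qHTS titration format.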
HT1080 IDH1KD tx = toxicity to HT-1080 IDH1 knockdown cells (counter line); hit rate 2% among 360,000; HT-1080 IDH1 knockdown viability, ATP luminescence, 48 h; Potency, µM (series often up to 46.1 µM), usual class: cytotoxic
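Assay cells: HT-1080 with IDH1 knockdown, 750 per well, RPMI/5% FBS. Exposure: 48 h at 37 °C following 2 h pre-incubation. Read: CellTiter-Glo luminescence; fitted concentration-response, curve class assigned.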
DT40 TDP1 no CPT = qHTS for Inhibitors of human tyrosyl-DNA phosphodiesterase 1 (TDP1): qHTS in cells in absence of CPT; DT40 Tdp1-/- hTDP1 cells, no CPT, ATP luminescence, 48 h; Potency, µM (doses to about 46.2 µM), most hits filed as inhibitors; hit rate 15% among 420,000; further: nearly all actives have a fitted effect of over 55% in size
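Growth of hTDP1-complemented DT40 Tdp1-knockout cells is measured by ATP luminescence after at least 48 hr compound exposure at 37 °C, with DMSO substituting for the 20 nM CPT used in the parallel screen.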
IL-1B inflam inh = blocks inflammasome-driven IL-1 beta release; AID 743279; activity change, % at 57.5 µM; THP-1 LPS/ATP IL-1B secretion, AlphaLISA, 16 h; active compounds read low; hit rate 4.7% among 360,000; in the data active means activity change below about -50%; inconclusive means mostly about -30% to -49%
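Secreted IL-1B measured by AlphaLISA bead assay after 16 h compound exposure of THP-1 cells; compounds (final up to 57.5 uM) added 1 h before LPS (250 ng/mL) and ATP (1.25 mM) stimulation; lower signal means less secretion.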
HT1080NT lethal = kills 2HG-producing HT-1080-NT fibrosarcoma cells; hit rate 1.6% among 360,000; HT-1080-NT fibrosarcoma viability, CellTiter-Glo ATP luminescence, 48 h; Potency, µM (top dose mostly 46.1 µM), most hits filed as cytotoxic;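 further: NT is the 2HG producing partner of a matched IDH1 knockdown line; nearly all actives have a fitted effect of over 55% in size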
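Toxicity toward the 2HG-producing NT line was scored as %Activity, normalised to DMSO and no-cell wells, from CellTiter-Glo luminescence after 48 hours' treatment.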
Numbers stand for hits; 0 = inactive; ? = inconclusive; - = no result shown. Unless noted, the call rests on the fitted dose curve; in most records, active means well fitted curve in the direction sought with a large enough effect; inconclusive means small, poorly fitted or top-dose-only effect, or another doubt; inactive means no such curve, though single readings can be large; an effect the other way counts as inactive or inconclusive.

SMILES	TDP1 cell CPT	HT1080 IDH1KD tx	DT40 TDP1 no CPT	IL-1B inflam inh	HT1080NT lethal
COC(=O)C1=C(c2ccccc2OCc2ccccc2)C[C@@H]2CC[C@H]1N2C(=O)NCCCOC(C)C	16µM	0	?	0	0
N#Cc1cc2c(nc1SCC(=O)Nc1cc(Cl)ccc1Cl)C1CCN2CC1	18µM	?	?	0	?
C[C@@H](N)[C@@H](O)c1ccccc1	0	-	0	-	-
O=C(CCN1CCOCC1)NCC(=O)Nc1ccc(Br)cc1C(=O)c1ccccc1	0	0	0	0	0
N[C@H](CP(=O)(O)O)C(=O)O	0	-	0	-	-
COc1cccc(C(=O)C2CCCN(Cc3ccc4nsnc4c3)C2)c1 (centres undefined)	?	0	?	0	0
CCOC(=O)c1c(C)n(Cc2ccccc2)c2ccc(OCC(O)Cn3nc(C)nc3C)cc12 (centres undefined)	?	0	?	?	0
O=C(CNC(=O)c1ccccc1Cl)Nc1ccc(Br)cc1C(=O)c1ccccc1	18.4µM	0	18.4µM	0	0
CCCOC(=O)c1c(N)n(Cc2cccs2)c2nc3ccccc3nc12	18.4µM	0	?	0	0
CCOC(=O)CC1c2ccccc2-n2nncc2CN1Cc1ccc(OC)cc1 (centres undefined)	?	0	?	0	0
O=C(CN1CCCCC1)NCC(=O)Nc1ccc(Br)cc1C(=O)c1ccccc1	16.4µM	0	18.4µM	0	0
CCC(=O)O[C@@H]1[C@@H](OC(C)=O)[C@@]2(O)C(C[C@H](O)C2(C)C)[C@](C)(O)[C@H]2CC[C@@H]3[C@@H](O)[C@]12C[C@@]3(C)O (some centres undefined)	0	0	0	0	0
Cc1cc(NC(=O)c2cccn(Cc3cccc([N+](=O)[O-])c3)c2=O)no1	0	-	0	-	-
CC(NCc1ccccc1Cl)C(O)c1ccccc1 (centres undefined)	0	0	0	0	0
COc1ccc(CNCCc2ccc3c(c2)OCO3)cc1Br	?	0	20.6µM	0	0
O=C(Cn1c(=O)c(C(F)(F)F)nc2ccccc21)N1CCC2(CC1)OCCO2	0	0	0	0	0
CCCCCn1c(N)c(C(=O)NCCN2CCOCC2)c2nc3ccccc3nc21	?	18.4µM	13µM	-58.4	16.4µM
CCC(Oc1ccc(Cl)cc1)C(=O)OC1CC2CCC(C1)N2C (centres undefined)	13µM	-	10µM	-	-
CCCCCCn1c(N)c(C(=O)NCCN2CCOCC2)c2nc3ccccc3nc21	20.6µM	?	?	-73.2	?
NCCc1ccccc1	0	0	0	0	0
COC(=O)C1=CN(c2ccc(C(C)(C)C)cc2)C(N)=C(C#N)C1c1cccc([N+](=O)[O-])c1 (centres undefined)	?	0	23µM	0	0
O=C(CC[N+](=O)[O-])OCC1OC(O)C(OC(=O)CC[N+](=O)[O-])[C@@H](OC(=O)CC[N+](=O)[O-])C1OC(=O)CC[N+](=O)[O-] (some centres undefined)	?	-	5.8µM	-	-
N[C@@H](CCCCP(=O)(O)O)C(=O)O	0	-	0	-	-
Fc1ccc(C[n+]2c(-c3ccccc3)cc(-c3ccccc3)cc2-c2ccccc2)cc1	1.2µM	18µM	0.58µM	0	16µM
CN(C)CCc1c[nH]c2ccc(O)cc12	?	-	0	-	-
SMILES	TDP1 cell CPT	HT1080 IDH1KD tx	DT40 TDP1 no CPT	IL-1B inflam inh	HT1080NT lethal
COc1ccc2nc(N3CCN(C(=O)CS(=O)(=O)c4ccc(C)cc4)CC3)sc2c1	11.6µM	-	13µM	-	-
FC(F)(F)c1ccc(CNCCc2ccc3c(c2)OCO3)cc1	0	0	0	?	0
CCN(CC(=O)Nc1ccc(C#N)c(Cl)c1)CC(=O)NC(C)(C)C	?	?	23.1µM	0	?
COc1nc(C)nc(Cl)c1NC1=NCCN1	0	0	0	0	?
O=C(CN1C(=O)c2ccccc2C1=O)N1CCN(c2nnc(-c3ccccc3)c3ccccc23)CC1	0	0	?	0	0
C[C@@H]1CN([C@H](C)CO)C(=O)c2cc(/C=C/c3ccccc3)cnc2O[C@H]1CN(C)C(=O)NC1CCCCC1	?	0	?	?	0
CCCCNC(=O)c1c(N)n(Cc2ccc3c(c2)OCO3)c2nc3ccccc3nc12	29.1µM	0	?	0	0
COC(=O)C1=C(c2cccc(OCc3ccccc3)c2)C[C@@H]2CC[C@H]1N2C(=O)NCCOc1ccc(OC)cc1	23µM	0	?	0	0
O=C(c1ccc2c(c1)OCO2)C1CCCN(Cc2c(F)cccc2Cl)C1 (centres undefined)	0	0	?	0	0
COc1ccc(CN2Cc3cnnn3-c3ccccc3C2C)cc1 (centres undefined)	?	?	16µM	0	0
O=C(Nc1ccc(Br)cc1C(=O)c1ccccc1Cl)c1ccc(Br)cc1	0	-	0	-	-
CCOC(=O)c1c(C)n(Cc2ccccc2)c2ccc(OCC(O)CNC(C)(C)C)cc12 (centres undefined)	?	16.4µM	18.4µM	-96.3	?
O=C(Nc1ccc(Cl)cc1C(=O)c1ccccc1)c1ccccc1Br	?	-	2.91µM	-	-
N#Cc1cc([N+](=O)[O-])ccc1NC(=O)c1cccn(Cc2cccc(F)c2)c1=O	0	-	0	-	-
Cc1ccc(C)c(OCc2cc(C(=O)N3C[C@H]4C[C@@H](C3)c3cccc(=O)n3C4)no2)c1	0	0	0	0	0
Cc1cccc(C)c1NC(=O)CN(C)CC(=O)Nc1ccc(C#N)c(Cl)c1	18.4µM	0	13µM	0	0
O=C(c1csnn1)N1CCC2(CC1)CN(Cc1ccncc1)C2	0	-	0	-	-
CC1(C)C(O)CC(=O)[C@]2(C)C1CC(=O)[C@]1(C)C2CC[C@@]2(C)C(c3ccoc3)OC(=O)C3O[C@@]321 (some centres undefined)	0	-	0	-	-
Cn1c(O)c(Cc2ccc(OCc3ccccc3)cc2)c(=O)n(C)c1=O	0	0	0	0	0
CC1CN2c3ccc([N+](=O)[O-])cc3CC3(C(=O)N(C)C(=O)N(C)C3=O)C2C(C)O1 (centres undefined)	0	0	0	0	0
N[C@@H](Cn1ccc(=O)n(Cc2ccc(C(=O)O)cc2)c1=O)C(=O)O	0	-	0	-	-
Cc1ccccc1-c1nc(CS(=O)CC(=O)N2CCC3(CC2)OCCO3)c(C)o1 (centres undefined)	0	0	0	0	0
c1ccc(C(c2ccccc2)c2cccnc2)cc1	0	0	?	0	0
O=C(CNC(=O)c1ccccc1)Nc1ccc(Br)cc1C(=O)c1ccccc1	0	0	?	-52.2	0
CC[C@]1(C2=NCCN2)Cc2ccccc2O1	0	-	0	-	-
COc1ccc(NC(=S)N2Cc3ccccc3-n3nncc3C2)c(OC)c1	?	0	12µM	0	0

Screening data: PubChem, National Center for Advancing Translational Sciences (NCATS)
